# Data reported in publication PMC11062922 (Nature Chemical Biology, 2023).
# Read-outs that look alike come from different tables or passages of the source.
# Assays:
# Parameters in all cases: species or system human, MV4-11 + K-562 + COLO205 + SK-N-BE2 + OVCAR-8
# [1] = system: CSNK1D; details: read-out: apparent Kd; compound concentrations:100 nM and 1000 nM (sheet 'Samples'); n = 1
# [2] = system: MARK2; details: read-out: apparent Kd; compound concentrations:100 nM and 1000 nM (sheet 'Samples'); n = 1
# [3] = system: PIK3CD; details: read-out: apparent Kd, n = 1
# [4] = system: PKN2; details: read-out: apparent Kd, n = 1
# [5] = system: PRKACA; details: read-out: apparent Kd, n = 1
# [6] = system: PRKACB; details: read-out: apparent Kd, n = 1
# [7] = system: PRKCA; details: read-out: apparent Kd, n = 1
# [8] = system: RPS6KB1; details: read-out: apparent Kd, n = 1
# [9] = system: STK3; details: read-out: apparent Kd, n = 1
# [10] = system: TNIK; details: read-out: apparent Kd, n = 1
# [11] = system: STK16; details: read-out: apparent Kd, n = 1
# [12] = system: PRKCQ; details: read-out: apparent Kd, n = 1
# [13] = system: ROCK2; details: read-out: apparent Kd, n = 1
# [14] = system: CSNK1A1; details: read-out: apparent Kd, compound concentrations: 100 nM and 1000 nM (sheet 'Samples'), n = 1
# [15] = system: ERCC2; details: read-out: apparent Kd, n = 1
# [16] = system: PIP4K2C; details: read-out: apparent Kd; compound concentrations: 100 nM and 1000 nM (sheet 'Samples'), CATDS: 1.6714878320236801E-2; n = 1
# [17] = system: MAPK10; details: read-out: apparent Kd, n = 1
# [18] = system: MAPK8; details: read-out: apparent Kd, n = 1
# [19] = system: FER; details: read-out: apparent Kd, compound concentrations: 100 nM and 1000 nM (sheet 'Samples'), n = 1
# [20] = system: PRKAA1; details: read-out: apparent Kd; compound concentrations:100 nM and 1000 nM (sheet 'Samples'); n = 1
# [21] = compound concentrations:100 nM and 1000 nM (sheet 'Samples')
smiles,measurement,setting,value
Cc1occc1-c1nc(N)c(OC[C@@H](N)Cc2c[nH]c3ccccc23)cc1-c1cc2c(C)n[nH]c2cn1 [GSK1660450B],potency estimated from few doses,[1],452 nM
same,potency estimated from few doses,[2],639 nM
same,potency estimated from few doses,[3]; [21],8.67 nM
same,potency estimated from few doses,[4]; [21],2110 nM
same,potency estimated from few doses,[5]; [21],8.55 nM
same,potency estimated from few doses,[6]; [21],18.6 nM
same,potency estimated from few doses,[7]; [21],40 nM
same,potency estimated from few doses,[8]; [21],112 nM
same,potency estimated from few doses,[9]; [21],93.5 nM
same,potency estimated from few doses,[10]; [21],696 nM
CC(C)N1CC(=O)N(C)c2cnc(Nc3cccc(S(=O)(=O)CCN4CCOCC4)c3)nc21 [BI00009348],potency estimated from few doses,"[11]; compound concentrations: 100 nM and 1000 nM (sheet 'Samples'), CATDS: 5.8221493759355002E-2",1180 nM
NS(=O)(=O)c1ccc(NC=C2C(=O)Nc3ccc4ncsc4c32)cc1 [GW589933X],potency estimated from few doses,"[9]; compound concentrations: 100 nM and 1000 nM (sheet 'Samples'), CATDS: 3.1819272048607197E-2",295 nM
same,potency estimated from few doses,"[10]; compound concentrations: 100 nM and 1000 nM (sheet 'Samples'), CATDS: 5.8590994029209698E-2",89.2 nM
CCn1c(-c2nonc2N)nc2cncc(Br)c21 [SB-738004],potency estimated from few doses,[4]; [21],122 nM
same,potency estimated from few doses,[7]; [21],1290 nM
same,potency estimated from few doses,[12]; [21],2390 nM
same,potency estimated from few doses,[13]; [21],84.1 nM
same,potency estimated from few doses,[8]; [21],360 nM
NS(=O)(=O)c1ccc(N/N=C2\C(=O)Nc3ccc4ncccc4c32)cc1 [GW305178X],potency estimated from few doses,"[9]; compound concentrations: 100 nM and 1000 nM (sheet 'Samples'), CATDS: 4.2852870715448799E-2",1580 nM
COc1cc2ncn(-c3cc(OCc4ccccc4S(C)(=O)=O)c(C#N)s3)c2cc1OC [GSK319347A],potency estimated from few doses,"[10]; compound concentrations: 100 nM and 1000 nM (sheet 'Samples'), CATDS: 7.3332449024222507E-2",2280 nM
Cl.Cl.NCC(NC(=O)c1cc(-c2ccnc3[nH]ccc23)cs1)c1ccccc1.NCC(NC(=O)c1cc(-c2ccnc3[nH]ccc23)cs1)c1ccccc1 (stereo not shown) [GSK1229959A],potency estimated from few doses,[14]; CATDS: 1.7292199039589701E-2,1760 nM
same,potency estimated from few doses,"[15]; compound concentrations: 100 nM and 1000 nM (sheet 'Samples'), CATDS: 2.07815599628208E-2",649 nM
same,potency estimated from few doses,"[3]; compound concentrations: 100 nM and 1000 nM (sheet 'Samples'), CATDS: 7.85579878499649E-2",13.2 nM
same,potency estimated from few doses,[16],2230 nM
same,potency estimated from few doses,"[4]; compound concentrations: 100 nM and 1000 nM (sheet 'Samples'), CATDS: 3.5150417589149101E-2",88.5 nM
same,potency estimated from few doses,"[5]; compound concentrations: 100 nM and 1000 nM (sheet 'Samples'), CATDS: 5.4700328593155198E-2",27.5 nM
same,potency estimated from few doses,"[6]; compound concentrations: 100 nM and 1000 nM (sheet 'Samples'), CATDS: 4.1114005800974601E-2",56 nM
same,potency estimated from few doses,"[12]; compound concentrations: 100 nM and 1000 nM (sheet 'Samples'), CATDS: 1.8945184174552199E-2",1030 nM
same,potency estimated from few doses,"[13]; compound concentrations: 100 nM and 1000 nM (sheet 'Samples'), CATDS: 0.12516480015121101",6.2 nM
same,potency estimated from few doses,"[8]; compound concentrations: 100 nM and 1000 nM (sheet 'Samples'), CATDS: 2.0581414615248698E-2",679 nM
CN[C@H](C#Cc1c(F)ccc2c1/C(=C/c1[nH]ccc1OC)C(=O)N2)CO.Cl [RO0283049-001],potency estimated from few doses,"[17]; compound concentrations: 100 nM and 1000 nM (sheet 'Samples'), CATDS: 2.5716910898498702E-2",751 nM
same,potency estimated from few doses,"[18]; compound concentrations: 100 nM and 1000 nM (sheet 'Samples'), CATDS: 2.3865575859687099E-2",951 nM
same,potency estimated from few doses,"[11]; compound concentrations: 100 nM and 1000 nM (sheet 'Samples'), CATDS: 2.2828381206070801E-2",1110 nM
same,potency estimated from few doses,"[9]; compound concentrations: 100 nM and 1000 nM (sheet 'Samples'), CATDS: 2.5923871339058099E-2",733 nM
Cn1cc(C2=C(c3ccc(OC[C@@H](O)CO)cc3)C(=O)NC2=O)c2ccccc21 [RO3208546-000],potency estimated from few doses,"[15]; compound concentrations: 100 nM and 1000 nM (sheet 'Samples'), CATDS: 5.3996089618989399E-2",559 nM
same,potency estimated from few doses,[19]; CATDS: 5.24891250459407E-2,590 nM
NS(=O)(=O)c1ccc(N/C=C2\C(=O)Nc3ccc4ncsc4c32)cc1 [GW297361X],potency estimated from few doses,"[9]; compound concentrations: 100 nM and 1000 nM (sheet 'Samples'), CATDS: 4.8533419751013301E-2",558 nM
same,potency estimated from few doses,"[10]; compound concentrations: 100 nM and 1000 nM (sheet 'Samples'), CATDS: 3.6664419763171099E-2",1050 nM
COc1cc[nH]c1/C=C1\C(=O)Nc2ccc([N+](=O)[O-])c(N3CC[C@@H](O)C3)c21 [RO0504985-000],potency estimated from few doses,"[17]; compound concentrations: 100 nM and 1000 nM (sheet 'Samples'), CATDS: 3.16649097319332E-2",1540 nM
same,potency estimated from few doses,"[11]; compound concentrations: 100 nM and 1000 nM (sheet 'Samples'), CATDS: 3.4591069451125701E-2",1100 nM
CCC(CC)(CC)n1cnc2c(N)ncnc21 [SKF-97620],potency estimated from few doses,[14]; CATDS: 2.3982037208091899E-2,2040 nM
same,potency estimated from few doses,"[3]; compound concentrations: 100 nM and 1000 nM (sheet 'Samples'), CATDS: 0.27263149415517701",20.5 nM
same,potency estimated from few doses,"[13]; compound concentrations: 100 nM and 1000 nM (sheet 'Samples'), CATDS: 2.44983042375609E-2",1890 nM
same,potency estimated from few doses,"[11]; compound concentrations: 100 nM and 1000 nM (sheet 'Samples'), CATDS: 2.4791853580208099E-2",1810 nM
CNCC1CCn2c(c(C3=C(c4cn(C)c5ccccc45)C(=O)NC3=O)c3ccccc32)C1 (stereo not shown) [RO0318676-000],potency estimated from few doses,"[15]; compound concentrations: 100 nM and 1000 nM (sheet 'Samples'), CATDS: 3.3447385930038299E-2",976 nM
same,potency estimated from few doses,[19]; CATDS: 3.4006049633961401E-2,929 nM
same,potency estimated from few doses,"[7]; compound concentrations: 100 nM and 1000 nM (sheet 'Samples'), CATDS: 0.32206529387914401",11.4 nM
same,potency estimated from few doses,"[12]; compound concentrations: 100 nM and 1000 nM (sheet 'Samples'), CATDS: 0.111424858077941",61.3 nM
same,potency estimated from few doses,"[8]; compound concentrations: 100 nM and 1000 nM (sheet 'Samples'), CATDS: 3.9813258984907299E-2",600 nM
Cl.Cl.NC[C@H](CC1CCCCC1)NC(=O)c1ccc(-c2ccnc3[nH]ccc23)s1.NC[C@H](CC1CCCCC1)NC(=O)c1ccc(-c2ccnc3[nH]ccc23)s1 [GSK1581428A],potency estimated from few doses,[4]; [21],452 nM
same,potency estimated from few doses,[5]; [21],31 nM
same,potency estimated from few doses,[6]; [21],49.7 nM
same,potency estimated from few doses,[7]; [21],2080 nM
same,potency estimated from few doses,[13]; [21],22.8 nM
same,potency estimated from few doses,[8]; [21],179 nM
COc1cc[nH]c1/C=C1\C(=O)Nc2ccc(F)c(C#C[C@@H](O)[C@@H](N)[C@@H](C)O)c21 [RO0283120-000],potency estimated from few doses,[15]; [21],785 nM
same,potency estimated from few doses,[17]; [21],654 nM
same,potency estimated from few doses,[18]; [21],942 nM
same,potency estimated from few doses,[2],803 nM
same,potency estimated from few doses,[20],1040 nM
same,potency estimated from few doses,[11]; [21],1230 nM
same,potency estimated from few doses,[9]; [21],680 nM
NS(=O)(=O)c1ccc(N/N=C2\C(=O)Nc3ccc(-c4cnco4)cc32)cc1 [GW276655_KCGS],potency estimated from few doses,[10]; [21],1940 nM
Cl.Nc1nc(-c2ccc3c(c2)C(=Cc2cc(Br)c(O)c(Br)c2)C(=O)N3)cs1 [GW407323A],potency estimated from few doses,"[10]; compound concentrations: 100 nM and 1000 nM (sheet 'Samples'), CATDS: 0.10928508706444801",58.6 nM
COc1ccc(-n2cnc3c(N)ncnc32)cc1 [SKF-97236],potency estimated from few doses,"[3]; compound concentrations: 100 nM and 1000 nM (sheet 'Samples'), CATDS: 0.374681686981787",222 nM
Cl.Cl.Cl.c1ccc(Oc2ccc(Nc3ccnc4cc(-c5ccc(CN6CCNCC6)o5)ccc34)cc2)nc1.c1ccc(Oc2ccc(Nc3ccnc4cc(-c5ccc(CN6CCNCC6)o5)ccc34)cc2)nc1 [GW567142A],potency estimated from few doses,"[4]; compound concentrations: 100 nM and 1000 nM (sheet 'Samples'), CATDS: 1.6443566928173701E-2",2350 nM
same,potency estimated from few doses,"[10]; compound concentrations: 100 nM and 1000 nM (sheet 'Samples'), CATDS: 1.6971599300490501E-2",2060 nM
